Assay results: the supplement of paper PMC10849652
Of roughly 7,900 targets only a part is listed; those with a hit were picked by preference. About 0.6% of all pairs of compound and target were hits. A number with no mark means an inactive call.

Legend:
Experiment in all cases: log2 fold change, soluble protein after heating vs DMSO (PISA); higher = thermal stabilisation; K562 cells, 10 uM, 30 min; active = over 0.2 and 3.5 SD of the protein, either way, in both replicates (recomputed)
[1] = compound: CC1=C(C=C(C=C1)NC(=O)C2=CC(=CC=C2)C(C)(C)C#N)NC3=CC4=C(C=C3)N=CN(C4=O)C
Procedure, shortened: (§1)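 K562 cells at 2×10^6 cells/mL were given 10 μM compound for 30 min. Aliquots then went through 3 min of heating across 48°C-58°C, were pooled, and were extracted in PBS with 0.5% NP-40 at 4°C, and the supernatant after 21,000xg for 90 min was quantified by TMTpro 16plex LC-MS/MS with channel sums equalised. Thermal stability relative to control samples, from duplicates, is given as log2 fold change.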

[2] = compound: CC1=C(C=C(C=C1)NC(=O)C2=CC(=CC=C2)N(C)C)NC(=O)C3=CC=C(C=C3)O
Procedure, shortened: as §1

[3] = compound: CCCCN(Cc1ccc(C(=O)NO)cc1)C(=O)Nc1ccccc1 [Nexturastat A]
Procedure, shortened: as §1

[4] = compound: CCCS(=O)(=O)Nc1ccc(F)c(C(=O)c2c[nH]c3ncc(-c4ccc(Cl)cc4)cc23)c1F [vemurafenib]
Procedure, shortened: as §1

[5] = compound: CCN(CC)Cc1ccc2cc(COC(=O)Nc3ccc(C(=O)NO)cc3)ccc2c1 [givinostat]
Procedure, shortened: as §1

[6] = compound: CC[C@H](C)[C@@H](C(=O)N[C@@H]([C@@H](C)O)C(=O)N[C@@H](CC(C)C)C(=O)[C@]1(CO1)C)NC(=O)[C@H]([C@@H](C)CC)N(C)C(=O)C [epoxomicin]
Procedure, shortened: as §1

[7] = compound: CCn1c(C(=O)N(C2CC2)C2CC2)cc2c3c(ncn3C)c(Nc3cc(C)n(C)n3)nc21
Procedure, shortened: as §1

[8] = compound: CN(C)CC(=O)Nc1ccc2[nH]c(=O)c3ccccc3c2c1
Procedure, shortened: as §1

[9] = compound: CN1C2=C(C3=C1C(=O)N(N=C3)CC4=CC(=CC=C4)N)SC(=C2)S(=O)C
Procedure, shortened: as §1

[10] = compound: CC1=CC=C(C=C1)SC2=C3C=C(SC3=CN=C2)C(=O)N
Procedure, shortened: as §1

[11] = compound: CC1=NC(=CC=C1)C2=C(N=C(N2)C(C)(C)C)C3=CC4=NC=CN=C4C=C3
Procedure, shortened: as §1

[12] = compound: CCCS(=O)(=O)Nc1ccc(F)c(C(=O)c2c[nH]c3ncc(Cl)cc23)c1F
Procedure, shortened: as §1

[13] = compound: CCCc1cc(C)[nH]c(=O)c1CNC(=O)c1cc(-c2ccnc(N3CCN(C)CC3)c2)cc2c1cnn2C(C)C
Procedure, shortened: as §1

[14] = compound: CCN(CCCOc1ccc2c(Nc3cc(CC(=O)Nc4cccc(F)c4)[nH]n3)ncnc2c1)CCOP(=O)(O)O [barasertib]
Procedure, shortened: as §1

[15] = compound: CC[C@@H]1C(=O)N(C)c2cnc(Nc3ccc(C(=O)NC4CCN(C)CC4)cc3OC)nc2N1C1CCCC1
Procedure, shortened: as §1

[16] = compound: CC[C@@H]1C(=O)N(C)c2cnc(Nc3ccc(C(=O)N[C@H]4CC[C@H](N5CCN(CC6CC6)CC5)CC4)cc3OC)nc2N1C(C)C [volasertib]
Procedure, shortened: as §1

[17] = compound: CC[C@H](C)N1C=C(C2=C(C=C(C=C21)C3=CN=C(C=C3)N4CCNCC4)C(=O)NCC5=C(C=C(NC5=O)C)C)C
Procedure, shortened: as §1

[18] = compound: CCn1cc(-c2ccnc3[nH]c(-c4cccc(CN(C)C)c4)cc23)c(-c2ccc(NC(=O)N(C)C)cc2)n1
Procedure, shortened: as §1

[19] = compound: CN(CCOC1=CC=C(C=C1)C[C@H]2C(=O)NC(=O)S2)C3=CC=CC=N3 (racemic) [rosiglitazone]
Procedure, shortened: as §1

[20] = compound: CN1CCC(CNc2ccc3ncc(-c4cccc(OC(F)(F)F)c4)n3n2)CC1
Procedure, shortened: as §1

Sequence of UniProt P14618 (P14618 whole entry, looked up): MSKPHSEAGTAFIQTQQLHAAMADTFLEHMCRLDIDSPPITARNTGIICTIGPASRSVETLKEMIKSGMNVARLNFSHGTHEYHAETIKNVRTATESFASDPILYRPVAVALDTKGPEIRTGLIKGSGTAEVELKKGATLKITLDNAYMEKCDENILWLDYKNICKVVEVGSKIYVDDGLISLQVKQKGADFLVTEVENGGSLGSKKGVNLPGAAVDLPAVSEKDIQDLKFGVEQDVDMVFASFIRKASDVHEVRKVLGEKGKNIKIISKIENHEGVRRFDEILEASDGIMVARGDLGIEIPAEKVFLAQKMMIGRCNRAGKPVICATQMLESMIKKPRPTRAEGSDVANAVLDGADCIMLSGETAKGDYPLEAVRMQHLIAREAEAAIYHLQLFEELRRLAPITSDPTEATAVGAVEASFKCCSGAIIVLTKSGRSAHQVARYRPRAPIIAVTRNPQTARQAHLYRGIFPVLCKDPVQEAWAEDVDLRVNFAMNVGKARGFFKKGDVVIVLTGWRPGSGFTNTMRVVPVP
Sequence of UniProt Q9Y5K3 (Q9Y5K3 whole entry, looked up): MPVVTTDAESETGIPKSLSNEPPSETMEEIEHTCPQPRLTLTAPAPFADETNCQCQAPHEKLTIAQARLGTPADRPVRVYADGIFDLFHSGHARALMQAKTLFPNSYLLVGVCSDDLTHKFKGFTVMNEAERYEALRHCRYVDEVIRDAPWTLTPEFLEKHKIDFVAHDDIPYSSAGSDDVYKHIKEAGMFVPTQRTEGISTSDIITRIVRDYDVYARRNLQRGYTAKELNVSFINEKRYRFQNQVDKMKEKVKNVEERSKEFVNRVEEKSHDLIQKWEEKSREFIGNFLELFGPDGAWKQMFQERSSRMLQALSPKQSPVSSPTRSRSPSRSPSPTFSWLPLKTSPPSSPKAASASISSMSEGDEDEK
Sequence of UniProt Q9BZL4 (Q9BZL4 whole entry, looked up): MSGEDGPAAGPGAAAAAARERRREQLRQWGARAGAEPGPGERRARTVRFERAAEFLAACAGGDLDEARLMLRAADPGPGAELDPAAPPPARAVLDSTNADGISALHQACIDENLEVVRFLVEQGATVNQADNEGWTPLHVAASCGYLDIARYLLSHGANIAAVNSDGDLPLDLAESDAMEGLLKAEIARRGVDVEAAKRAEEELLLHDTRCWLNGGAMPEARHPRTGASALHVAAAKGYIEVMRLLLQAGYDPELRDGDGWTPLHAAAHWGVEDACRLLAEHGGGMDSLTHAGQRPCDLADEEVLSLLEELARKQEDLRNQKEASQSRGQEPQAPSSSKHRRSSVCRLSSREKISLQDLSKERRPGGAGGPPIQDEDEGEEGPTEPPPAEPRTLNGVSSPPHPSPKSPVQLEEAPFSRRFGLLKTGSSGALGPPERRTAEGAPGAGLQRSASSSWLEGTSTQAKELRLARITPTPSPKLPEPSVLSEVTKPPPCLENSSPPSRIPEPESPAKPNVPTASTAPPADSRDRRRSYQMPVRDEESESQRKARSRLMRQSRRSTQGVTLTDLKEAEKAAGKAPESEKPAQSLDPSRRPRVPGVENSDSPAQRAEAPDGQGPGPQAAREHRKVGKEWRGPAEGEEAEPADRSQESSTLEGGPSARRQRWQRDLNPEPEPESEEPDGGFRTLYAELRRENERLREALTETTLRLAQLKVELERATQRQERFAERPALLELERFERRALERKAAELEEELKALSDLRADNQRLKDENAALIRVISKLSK
Sequence of UniProt Q2TAL8 (Q2TAL8 whole entry, looked up): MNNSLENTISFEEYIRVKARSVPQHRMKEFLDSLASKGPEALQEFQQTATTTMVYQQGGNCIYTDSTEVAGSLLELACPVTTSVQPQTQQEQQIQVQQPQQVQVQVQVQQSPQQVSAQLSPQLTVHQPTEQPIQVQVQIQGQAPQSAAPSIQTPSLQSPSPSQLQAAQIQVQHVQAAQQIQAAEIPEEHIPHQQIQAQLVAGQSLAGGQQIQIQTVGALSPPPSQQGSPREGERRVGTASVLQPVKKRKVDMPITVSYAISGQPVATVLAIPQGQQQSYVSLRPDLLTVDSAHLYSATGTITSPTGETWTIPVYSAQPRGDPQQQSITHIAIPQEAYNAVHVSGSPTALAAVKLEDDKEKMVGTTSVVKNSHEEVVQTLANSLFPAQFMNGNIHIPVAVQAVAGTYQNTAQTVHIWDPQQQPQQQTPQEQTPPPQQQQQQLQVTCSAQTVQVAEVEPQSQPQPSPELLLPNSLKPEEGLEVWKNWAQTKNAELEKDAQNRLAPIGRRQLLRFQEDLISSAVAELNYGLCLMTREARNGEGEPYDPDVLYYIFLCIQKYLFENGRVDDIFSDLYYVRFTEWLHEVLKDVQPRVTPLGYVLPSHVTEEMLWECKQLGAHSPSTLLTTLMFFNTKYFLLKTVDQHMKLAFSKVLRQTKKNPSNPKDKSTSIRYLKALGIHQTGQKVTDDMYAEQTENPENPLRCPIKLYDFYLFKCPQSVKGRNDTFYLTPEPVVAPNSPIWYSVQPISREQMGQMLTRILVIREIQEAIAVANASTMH
Sequence of UniProt Q96HA1 (Q96HA1 whole entry, looked up): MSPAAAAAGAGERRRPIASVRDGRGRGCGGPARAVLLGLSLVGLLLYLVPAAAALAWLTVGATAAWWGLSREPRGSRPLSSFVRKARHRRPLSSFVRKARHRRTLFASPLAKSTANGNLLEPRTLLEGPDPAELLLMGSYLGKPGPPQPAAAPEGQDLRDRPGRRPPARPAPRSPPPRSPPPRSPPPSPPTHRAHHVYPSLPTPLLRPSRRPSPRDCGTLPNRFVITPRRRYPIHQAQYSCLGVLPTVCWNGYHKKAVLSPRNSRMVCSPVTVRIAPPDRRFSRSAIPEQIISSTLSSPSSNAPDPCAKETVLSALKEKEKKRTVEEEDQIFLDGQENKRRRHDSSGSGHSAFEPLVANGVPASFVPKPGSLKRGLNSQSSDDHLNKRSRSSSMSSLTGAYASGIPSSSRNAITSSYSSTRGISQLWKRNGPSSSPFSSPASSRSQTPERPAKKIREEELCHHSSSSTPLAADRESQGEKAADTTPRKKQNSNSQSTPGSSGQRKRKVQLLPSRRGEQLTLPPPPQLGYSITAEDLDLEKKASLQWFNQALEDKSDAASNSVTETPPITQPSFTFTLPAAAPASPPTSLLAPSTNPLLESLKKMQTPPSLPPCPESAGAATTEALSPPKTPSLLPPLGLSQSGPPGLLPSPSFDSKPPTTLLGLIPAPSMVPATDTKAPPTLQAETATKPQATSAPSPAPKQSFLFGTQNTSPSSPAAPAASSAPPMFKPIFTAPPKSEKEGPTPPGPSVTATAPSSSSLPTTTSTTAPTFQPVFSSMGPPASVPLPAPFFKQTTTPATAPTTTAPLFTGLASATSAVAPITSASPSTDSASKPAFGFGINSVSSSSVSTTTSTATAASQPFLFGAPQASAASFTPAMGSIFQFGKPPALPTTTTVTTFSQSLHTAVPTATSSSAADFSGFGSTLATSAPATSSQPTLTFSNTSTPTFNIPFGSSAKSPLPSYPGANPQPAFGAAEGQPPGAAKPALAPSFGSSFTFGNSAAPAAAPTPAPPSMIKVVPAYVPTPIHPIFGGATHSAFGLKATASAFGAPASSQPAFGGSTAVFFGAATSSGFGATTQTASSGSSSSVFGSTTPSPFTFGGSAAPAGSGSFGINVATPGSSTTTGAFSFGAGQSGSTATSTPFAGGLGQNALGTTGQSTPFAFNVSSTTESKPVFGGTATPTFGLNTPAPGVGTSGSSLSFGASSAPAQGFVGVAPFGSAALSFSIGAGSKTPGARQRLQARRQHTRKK
Sequence of UniProt Q14289 (Q14289 whole entry, looked up): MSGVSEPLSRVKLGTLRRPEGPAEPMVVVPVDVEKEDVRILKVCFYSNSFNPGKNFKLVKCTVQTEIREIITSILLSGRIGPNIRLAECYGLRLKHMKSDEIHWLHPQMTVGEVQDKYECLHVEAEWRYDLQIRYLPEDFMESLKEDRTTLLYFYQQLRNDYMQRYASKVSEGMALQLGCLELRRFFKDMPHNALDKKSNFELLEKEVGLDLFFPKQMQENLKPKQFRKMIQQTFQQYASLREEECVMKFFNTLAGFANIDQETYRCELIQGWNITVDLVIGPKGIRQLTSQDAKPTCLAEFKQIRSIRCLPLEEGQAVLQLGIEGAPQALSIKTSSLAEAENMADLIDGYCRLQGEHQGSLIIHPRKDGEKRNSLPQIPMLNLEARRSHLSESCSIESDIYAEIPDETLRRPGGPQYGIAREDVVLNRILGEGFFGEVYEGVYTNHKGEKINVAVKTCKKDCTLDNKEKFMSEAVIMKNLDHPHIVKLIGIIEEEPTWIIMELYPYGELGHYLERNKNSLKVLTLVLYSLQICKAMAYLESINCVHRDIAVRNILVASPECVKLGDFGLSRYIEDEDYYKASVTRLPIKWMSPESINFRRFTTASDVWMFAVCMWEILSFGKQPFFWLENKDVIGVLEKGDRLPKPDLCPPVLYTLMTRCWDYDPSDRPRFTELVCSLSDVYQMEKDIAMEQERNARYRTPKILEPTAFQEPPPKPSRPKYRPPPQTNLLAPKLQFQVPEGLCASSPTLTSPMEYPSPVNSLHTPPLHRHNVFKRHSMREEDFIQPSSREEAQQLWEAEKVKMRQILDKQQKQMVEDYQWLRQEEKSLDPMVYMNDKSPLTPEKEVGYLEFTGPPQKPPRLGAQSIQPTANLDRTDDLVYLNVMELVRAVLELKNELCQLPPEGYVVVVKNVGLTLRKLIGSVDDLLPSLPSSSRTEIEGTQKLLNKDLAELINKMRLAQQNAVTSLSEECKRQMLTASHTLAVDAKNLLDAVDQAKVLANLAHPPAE
Sequence of UniProt Q12974 (Q12974 whole entry, looked up): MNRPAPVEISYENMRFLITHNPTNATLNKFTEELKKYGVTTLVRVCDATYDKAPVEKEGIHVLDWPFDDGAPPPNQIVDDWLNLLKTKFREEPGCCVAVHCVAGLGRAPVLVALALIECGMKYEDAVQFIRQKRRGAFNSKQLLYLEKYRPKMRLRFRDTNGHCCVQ

Target | log2 fold change [1] | log2 fold change [2] | log2 fold change [3] | log2 fold change [4] | log2 fold change [5] | log2 fold change [6] | log2 fold change [7] | log2 fold change [8] | log2 fold change [9] | log2 fold change [10] | log2 fold change [11] | log2 fold change [12] | log2 fold change [13] | log2 fold change [14] | log2 fold change [15] | log2 fold change [16] | log2 fold change [17] | log2 fold change [18] | log2 fold change [19] | log2 fold change [20]
PEX5 isoform 4 (UniProt P50542) | 0.089 | -0.018 | 0.145 | -0.066 | 0.127 | 0.2 | 0.096 | -0.017 | 0.366 |  |  |  |  |  |  |  |  |  |  | 
PCYT1B (UniProt Q9Y5K3) | 0.007 | 0.022 | -0.06 | 0.022 | 0.038 | 0.001 | -0.033 | 0.012 | -0.007 | 0.011 | 0.034 | 0.049 | -0.031 | 0.048 | -0.105 | -0.315 (active) | 0.08 | 0 | 0.041 | 0.035
PRKD3 (UniProt O94806) | 0.096 | -0.052 |  | 0.294 | -0.008 |  | -0.033 | 0.059 | -0.002 |  | -0.012 |  | 0.115 | 0.086 |  |  |  | -0.125 | 0.192 | -0.418
PHKA1 (UniProt P46020) | -0.027 | -0.155 | 0.047 |  | -0.024 | -0.039 | -0.019 |  | 0.112 | -0.062 | -0.033 | 0.019 | 0.076 | -0.133 | 0.042 | -0.367 | 0.076 | 0.143 | -0.038 | -0.045
PTPA (UniProt A6PVN8) | 0.062 | -0.128 | -0.038 | -0.065 | -0.857 (active) | 0.053 | 0.099 | 0.016 | 0.069 | -0.15 |  | -0.11 | 0.038 | 0.01 | 0.051 | -0.041 | -0.03 | 0.047 | -0.105 | 0.011
PGK2 (UniProt P07205) | 0.019 | 0.058 | 0.039 | -0.084 |  | -0.037 |  | -0.112 | -0.059 | -0.075 | 0.05 | -0.051 | -0.006 | -0.046 | 0.054 | 0.123 | -0.028 | 0.123 | 0.023 | 0.06
QRICH1 (UniProt Q2TAL8) | 0.064 | -0.021 | 0.158 | 0.173 | 0.07 | 0.027 | -0.163 | 0.258 | 0 | 0.06 | 0.192 | 0.122 | -0.215 | 0.214 | -0.464 (active) | -0.39 | 0.07 |  | -0.017 | 
PTTG1IP (UniProt P53801) | 0.122 |  | -0.024 | -0.059 | -0.124 | -0.017 | -0.176 | -0.041 | 0.009 | -0.107 | -0.062 | 0.02 | 0.008 | -0.025 | -0.223 | -0.05 | -0.154 | -0.01 | 0.011 | -0.771 (active)
PKM isoform 2 (UniProt P14618) | -0.13 | -0.082 | 0.267 | 0.088 |  | 0.29 |  | 0.053 | -0.184 | 0.049 | 0.033 | 0.094 | 0.056 | -0.005 | 0 | 0.091 | 0.018 | -0.006 | -0.1 | -0.046
QKI (UniProt Q96PU8) | 0.05 | -0.037 | -0.109 | 0.033 | 0.023 | 0.049 | 0.022 | 0.034 | 0.017 | 0.019 | 0.036 | 0.084 | -0.045 | -0.003 | -0.008 | -0.1 | 0.084 | 0.023 | 0.041 | -0.172
PKN2 (UniProt Q16513) | 0.104 | -0.005 | 0.042 | 0.05 | 0.034 | -0.027 | -0.197 | 0.009 | 0.027 | 0.018 | -0.012 | 0.086 | 0.032 | 0.106 |  | -0.135 | 0.159 | -0.046 | 0.026 | -0.288 (active)
PDSS2 (UniProt Q86YH6) | -0.215 | 0.017 | -0.126 | -0.03 | -0.046 | 0.024 | 0.048 | 0.05 | 0.02 | 0.093 | -0.083 | 0.244 |  | 0.027 | 0.021 | 0.016 | 0.12 | -0.069 | 0.055 | 0.018
PBX2 (UniProt P40425) | 0.049 | 0.001 | 0.072 | 0.099 | 0.138 | 0.123 | -0.03 | 0.023 | -0.056 | 0.089 | 0.165 | 0.136 | 0.026 | 0.03 |  | -0.251 | 0.025 | -0.009 | 0.052 | 0.024
POM121 (UniProt Q96HA1) | -0.045 | -0.032 | 0.117 | -0.039 | 0.119 | -0.062 | -0.037 | -0.071 | 0.137 | -0.056 | -0.074 | 0.007 |  | 0.111 | -0.017 | -0.027 | 0.056 | 0.03 | 0.001 | -0.149
PNN (UniProt Q9H307) | -0.101 | 0.084 | 0.03 |  | 0.121 | -0.07 | -0.052 |  | 0.067 | 0.003 | 0.011 | 0.04 | 0.004 | 0.027 | 0.248 | -0.039 | -0.077 | 0.021 | 0.003 | -0.042
PTK2B (UniProt Q14289) | -0.09 | 0 | 0.217 | -0.129 | 0.421 | -0.012 | -0.198 | 0.017 | 0.082 | 0.06 | -0.008 | 0 | 0.06 | 0.031 |  | -1.28 (active) | -0.244 | -0.141 | 0.165 | -0.051
PPP1R12C (UniProt Q9BZL4) | -0.048 | 0.027 | 0.154 | -0.023 | 0.089 | -0.102 | -0.094 | -0.03 | 0.013 | 0.124 |  | 0.265 | 0.04 | 0.112 | 0.029 | -0.027 | 0.204 | -0.116 | -0.031 | 0.029
PTP4A2 (UniProt Q12974) | 0.026 | -0.045 | -0.069 | -0.002 | -0.022 | 0.153 | 0.027 | -0.026 | -0.003 | 0.012 | 0.076 | -0.129 | 0.02 | -0.006 | 0.039 | 0.083 | 0.077 |  | -0.124 | 
